{"source": "PubChem BioAssay (NCATS)", "note": "Inconclusive results are not listed. A call without a number means that no potency is given here. Activity calls are given as the source filed them. Unless noted, calls follow the shape of the full dose curve."}
{"biological_target": "Calcium and integrin-binding protein 1 (Homo sapiens) (UniProt Q99828)", "sequence (Q99828 whole entry, looked up)": "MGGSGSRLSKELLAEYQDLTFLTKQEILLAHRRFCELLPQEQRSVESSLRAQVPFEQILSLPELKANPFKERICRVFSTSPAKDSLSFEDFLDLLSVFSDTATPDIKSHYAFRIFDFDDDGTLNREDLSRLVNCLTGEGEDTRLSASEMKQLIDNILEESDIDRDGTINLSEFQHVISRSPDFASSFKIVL", "assay": "Primary qHTS for Identification of Calcium Integrin Binding Protein 1 (CIB1) Competitor (AID 1508620; active = well fitted inhibition curve with a large enough effect;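 also: GST tagged CIB1 binding a fluorescein labelled alphaIIb integrin peptide tracer; top concentration of the series differs between compounds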)", "settings": "CIB1-GST / FITC-alphaIIb peptide fluorescence polarization; series mostly up to 114 µM", "procedure,_shortened": "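CIB1-GST (1 uM final) and compound incubated 15 min at room temperature before adding FITC-alphaIIb peptide tracer (100 nM final). Competition for binding read by fluorescence polarization (ex 480, em 540) after another 15 min at room temperature.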"}
{"molecule": "CC(=O)O[C@@H]1CC2C3CCc4cc(OC(=O)c5ccccc5)ccc4C3CCC2(C)[C@H]1OC(C)=O", "note": "(some centres undefined)", "Potency": "inactive"}
{"molecule": "CN1C(CSCC(F)(F)F)Nc2cc(Cl)c(S(N)(=O)=O)cc2S1(=O)=O", "note": "(centres undefined)", "Potency": "inactive"}
{"molecule": "O=C(O)c1ccc(OCCN2CCCCC2)cc1", "Potency": "inactive"}
{"molecule": "CC(=O)OC[C@H]1O[C@@H](OC(C)=O)[C@H](OC(C)=O)[C@@H]1OC(C)=O", "Potency": "inactive"}
{"molecule": "CC(=O)OCC(=O)[C@@]1(O)[C@H](OC(C)=O)C[C@H]2[C@@H]3CCC4=CC(=O)C=C[C@]4(C)[C@@]3(F)[C@@H](O)C[C@@]21C", "Potency": "inactive"}
{"molecule": "Cc1[nH]cnc1-c1ccc(Cl)cc1", "Potency": "inactive"}
{"molecule": "O=P(O)(O)OCC(O)CO", "note": "(centres undefined)", "Potency": "inactive"}
{"molecule": "CN(C)CCCOC1(Cc2ccccc2)CCCCCC1", "Potency": "inactive"}
{"molecule": "Cc1ccc(C(C)OC(=O)C2(C)CCC(C(=O)O)C2(C)C)cc1", "note": "(centres undefined)", "Potency": "inactive"}
{"molecule": "COC(=O)CCCCC(CCSS/C(CCO)=C(\\C)N(C=O)Cc1cnc(C)nc1N)SC(C)=O", "note": "(centres undefined)", "Potency": "inactive"}
{"molecule": "N#C/C(=C1/SC[C@@H](c2ccc(Cl)cc2Cl)S1)n1ccnc1", "Potency": "inactive"}
{"molecule": "Cc1cnc(NS(=O)(=O)c2ccc(N)cc2)nc1", "Potency": "inactive"}
{"molecule": "CCO[C@H](Cc1ccc(OCCc2ccc(OS(C)(=O)=O)cc2)cc1)C(=O)O", "Potency": "inactive"}
{"molecule": "OC[C@]1(O)OC[C@@H](O)[C@H](O)[C@@H]1O", "Potency": "inactive"}
{"molecule": "CO/N=C(\\C(=O)O)c1csc(NC(=O)CCl)n1", "Potency": "inactive"}
{"molecule": "CN(C)CCN1CCN(c2cccc(Cl)c2)C1=O", "Potency": "inactive"}
{"molecule": "CC(=O)c1ccc(O)c(C(N)=O)c1", "Potency": "inactive"}
{"molecule": "CN1C(=O)c2ccccc2C1=O", "Potency": "inactive"}
{"molecule": "C=CCOc1cc(Cl)ccc1C(=O)NCCN(CC)CC", "Potency": "inactive"}
{"molecule": "CCN(CC)CC(=O)Oc1ccc(NC(C)=O)cc1", "Potency": "inactive"}
{"molecule": "CCC(C(=O)OCCN1CCOC(c2ccccc2)C1C)c1ccccc1", "note": "(centres undefined)", "Potency": "inactive"}
{"molecule": "CCn1ccc(NS(=O)(=O)c2ccc(N)cc2)nc1=O", "Potency": "inactive"}
{"molecule": "COC(=O)c1cc(S(N)(=O)=O)ccc1OC", "Potency": "inactive"}
{"molecule": "CCCCOC(=O)CCCCCCCCC(=O)OCCCC", "Potency": "inactive"}
{"molecule": "O=C1CC[C@H](C(=O)N2CCCCC2)N1", "Potency": "inactive"}
{"molecule": "CCCC(=O)OCOC(=O)C1=C(C)NC(C)=C(C(=O)OC)C1c1cccc(Cl)c1Cl", "note": "(centres undefined)", "Potency": "inactive"}
{"molecule": "CC1(C)O[C@@H]2C[C@H]3[C@@H]4C[C@H](F)C5=CC(=O)C=C[C@]5(C)[C@@]4(F)[C@@H](O)C[C@]3(C)[C@]2(C(=O)CO)O1", "Potency": "inactive"}
{"molecule": "CCOC(=O)Oc1ccc(CCNC(=O)[C@H](CCSC)NC(C)=O)cc1OC(=O)OCC", "Potency": "inactive"}
{"molecule": "NC(=O)COCCN1CCN(C(c2ccccc2)c2ccc(Cl)cc2)CC1", "note": "(centres undefined)", "Potency": "inactive"}
{"molecule": "Nc1ncnc2c1ncn2Cc1c(F)cccc1Cl", "Potency": "inactive"}
{"molecule": "O=c1[nH]c(=O)n([C@H]2O[C@H](CO)[C@@H](O)[C@@H]2O)cc1/C=C\\Br", "Potency": "inactive"}
{"molecule": "CCOC(=O)C(O)c1ccccc1", "note": "(centres undefined)", "Potency": "inactive"}
{"molecule": "CCOc1ccccc1OCC1CNCCO1", "note": "(centres undefined)", "Potency": "inactive"}
{"molecule": "C1=CC2C3C=CC(C3)C2C1", "note": "(centres undefined)", "Potency": "inactive"}
{"molecule": "CC(C)=CCC/C(C)=C/CC/C(C)=C/CCC(=O)OC/C=C(\\C)CCC=C(C)C", "Potency": "inactive"}
{"molecule": "O=C(O)CCCC[C@@H]1SC[C@@H]2NC(=O)N[C@@H]21", "Potency": "inactive"}
{"molecule": "O=C(Oc1ccccc1)c1cccc(C(=O)Oc2ccccc2)c1", "Potency": "inactive"}
{"tested_on": "not listed separately", "assay": "A High-Content qHTS Against Drug Library for the Identification of Small Molecules that Inhibit DYT1 Early Onset Primary Dystonia-Associated Cell Pathology (AID 1645839)", "settings": "HEK293 Flp-In EGFP-delE TorsinA, punctate imaging, 48 h; series mostly up to 46.1 µM", "procedure,_shortened": "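In this high-content image screen, delE TorsinA mislocalization in inducible Flp-In 293 cells is scored as %pathology, with cell count serving as the counterscreen. Compound exposure lasts 48 h under tetracycline induction in reduced-serum medium.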"}
{"molecule": "CC(=O)O[C@@H]1CC2C3CCc4cc(OC(=O)c5ccccc5)ccc4C3CCC2(C)[C@H]1OC(C)=O", "note": "(some centres undefined)", "Potency": "inactive"}
{"molecule": "CN1C(CSCC(F)(F)F)Nc2cc(Cl)c(S(N)(=O)=O)cc2S1(=O)=O", "note": "(centres undefined)", "Potency": "inactive"}
{"molecule": "O=C(O)c1ccc(OCCN2CCCCC2)cc1", "Potency": "inactive"}
{"molecule": "CC(=O)OC[C@H]1O[C@@H](OC(C)=O)[C@H](OC(C)=O)[C@@H]1OC(C)=O", "Potency": "inactive"}
{"molecule": "CC(=O)OCC(=O)[C@@]1(O)[C@H](OC(C)=O)C[C@H]2[C@@H]3CCC4=CC(=O)C=C[C@]4(C)[C@@]3(F)[C@@H](O)C[C@@]21C", "Potency": "inactive"}
{"molecule": "Cc1[nH]cnc1-c1ccc(Cl)cc1", "Potency": "inactive"}
{"molecule": "O=P(O)(O)OCC(O)CO", "note": "(centres undefined)", "Potency": "inactive"}
{"molecule": "CN(C)CCCOC1(Cc2ccccc2)CCCCCC1", "Potency": "inactive"}
{"molecule": "Cc1ccc(C(C)OC(=O)C2(C)CCC(C(=O)O)C2(C)C)cc1", "note": "(centres undefined)", "Potency": "inactive"}
{"molecule": "COC(=O)CCCCC(CCSS/C(CCO)=C(\\C)N(C=O)Cc1cnc(C)nc1N)SC(C)=O", "note": "(centres undefined)", "Potency": "inactive"}
{"molecule": "N#C/C(=C1/SC[C@@H](c2ccc(Cl)cc2Cl)S1)n1ccnc1", "Potency": "inactive"}
{"molecule": "Cc1cnc(NS(=O)(=O)c2ccc(N)cc2)nc1", "Potency": "inactive"}
{"molecule": "CCO[C@H](Cc1ccc(OCCc2ccc(OS(C)(=O)=O)cc2)cc1)C(=O)O", "Potency": "inactive"}
{"molecule": "OC[C@]1(O)OC[C@@H](O)[C@H](O)[C@@H]1O", "Potency": "inactive"}
{"molecule": "CO/N=C(\\C(=O)O)c1csc(NC(=O)CCl)n1", "Potency": "inactive"}
{"molecule": "CN(C)CCN1CCN(c2cccc(Cl)c2)C1=O", "Potency": "inactive"}
{"molecule": "CC(=O)c1ccc(O)c(C(N)=O)c1", "Potency": "inactive"}
{"molecule": "CN1C(=O)c2ccccc2C1=O", "Potency": "inactive"}
{"molecule": "C=CCOc1cc(Cl)ccc1C(=O)NCCN(CC)CC", "Potency": "inactive"}
{"molecule": "CCN(CC)CC(=O)Oc1ccc(NC(C)=O)cc1", "Potency": "inactive"}
{"molecule": "CCC(C(=O)OCCN1CCOC(c2ccccc2)C1C)c1ccccc1", "note": "(centres undefined)", "Potency": "inactive"}
{"molecule": "CCn1ccc(NS(=O)(=O)c2ccc(N)cc2)nc1=O", "Potency": "inactive"}
{"molecule": "COC(=O)c1cc(S(N)(=O)=O)ccc1OC", "Potency": "inactive"}
{"molecule": "CCCCOC(=O)CCCCCCCCC(=O)OCCCC", "Potency": "inactive"}
{"molecule": "O=C1CC[C@H](C(=O)N2CCCCC2)N1", "Potency": "inactive"}
{"molecule": "CCCC(=O)OCOC(=O)C1=C(C)NC(C)=C(C(=O)OC)C1c1cccc(Cl)c1Cl", "note": "(centres undefined)", "Potency": "inactive"}
{"molecule": "CC1(C)O[C@@H]2C[C@H]3[C@@H]4C[C@H](F)C5=CC(=O)C=C[C@]5(C)[C@@]4(F)[C@@H](O)C[C@]3(C)[C@]2(C(=O)CO)O1", "Potency": "inactive"}
{"molecule": "CCOC(=O)Oc1ccc(CCNC(=O)[C@H](CCSC)NC(C)=O)cc1OC(=O)OCC", "Potency": "inactive"}
{"molecule": "NC(=O)COCCN1CCN(C(c2ccccc2)c2ccc(Cl)cc2)CC1", "note": "(centres undefined)", "Potency": "inactive"}
{"molecule": "Nc1ncnc2c1ncn2Cc1c(F)cccc1Cl", "Potency": "inactive"}
{"molecule": "O=c1[nH]c(=O)n([C@H]2O[C@H](CO)[C@@H](O)[C@@H]2O)cc1/C=C\\Br", "Potency": "inactive"}
{"molecule": "CCOC(=O)C(O)c1ccccc1", "note": "(centres undefined)", "Potency": "inactive"}
{"molecule": "CCOc1ccccc1OCC1CNCCO1", "note": "(centres undefined)", "Potency": "inactive"}
{"molecule": "C1=CC2C3C=CC(C3)C2C1", "note": "(centres undefined)", "Potency": "inactive"}
{"molecule": "CC(C)=CCC/C(C)=C/CC/C(C)=C/CCC(=O)OC/C=C(\\C)CCC=C(C)C", "Potency": "inactive"}
{"molecule": "O=C(O)CCCC[C@@H]1SC[C@@H]2NC(=O)N[C@@H]21", "Potency": "inactive"}
{"molecule": "O=C(Oc1ccccc1)c1cccc(C(=O)Oc2ccccc2)c1", "Potency": "inactive"}
